Source: PubChem BioAssay
esBAF inh = Bmi1 luciferase reporter increase in mESCs, primary screen, esBAF inhibitor project, mouse ES cells, Bmi1 luciferase knock-in, single point; 24 h; 100% = twice the neutral-well signal; reporter increase, % at 12.5 µM; actives 2% (n = 350,000); AID 602393, 2012; in the data active = activation above about 40%; inconclusive = no clear call, values can overlap the other calls;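 also: a rise in the Bmi1 reporter signal indicates esBAF inhibition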
PfHsp90 set2 = growth inhibition of PfHsp90-expressing yeast, primary screen, antimalarial PfHsp90 inhibitor project, S. cerevisiae, BacTiter-Glo luminescence, single point, set 2; AID 504621, 2011; actives 0.32% (n = 310,000); inhibition, % at 9.4 µM; BacTiter-Glo ATP, 48 h; yeast lacking PDR1 and PDR3 efflux regulators;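 active = every replicate shows inhibition above about 80%, whatever the replicate mean, limit read from the data; inconclusive = mean inhibition reaches the set limit but some replicate falls short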
MITF TRPM1 HTS = activators of MITF-driven TRPM1 promoter reporter, primary screen, cell-based, SK-MEL-5, luciferase, single point; SK-MEL-5 TRPM1-promoter luciferase, 24 h; % of positive control, neutral wells = 0; activation, % at 12.5 µM; actives 0.75% (n = 300,000); AID 588334, 2011;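 active = mean activation of at least 80% with every replicate also reaching 80%; inconclusive = mean reaches 80% but some replicate falls short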
Vif inh = HIV Vif self-association inhibitors, primary screen, imaging, HEK293T, single point; HEK293T cells, Vif self-association by quenched fluorescence, 24 h; inhibition, % at 7.49 µM; actives 0.35% (n = 340,000); in the data active = inhibition above about 50%, passing the limit was not always enough; inconclusive = no clear call, values can overlap the other calls; inactive = below about 31%
Wnt act = Wnt/beta-catenin pathway activators, primary screen, cell-based, plate reader, single point; actives 1.2% (n = 300,000); Wnt/beta-catenin reporter cell assay, activator; activation, % at 9.35 µM; in the data active = activation above about 30%, passing the limit was not always enough; inconclusive = no clear call, values can overlap the other calls
N-glyco inh = increase of ERlucT glycosylation luciferase signal, primary screen, N-linked glycosylation inhibitor project, D54 ERlucT cells, luminescence, set 2. D54 ERlucT glycosylation luciferase reporter, 24 h; percent of 100 nM tunicamycin response. reporter increase, % at 12.5 µM. actives 0.23% (n = 360,000);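 active = mean luciferase reporter signal, scaled so untreated is 0 and the glycosylation-blocking control 100, at or above a set limit in every replicate; inconclusive = mean reaches the limit but not every replicate does; inactive = mean below the limit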;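 also: luciferase carries N-glycosylation sites so blocking glycosylation raises the light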
Large screens that a line does not name were inactive; ! = not active in a repeat. A selection: hits, their analogues and other compounds. The true share with any hit is near 3%.

COc1cc2c(OC(C)=O)c3c(c(-c4ccc5c(c4)OCO5)c2cc1OC)C(=O)OC3	Vif inh 172.9 (no result: MITF TRPM1 HTS)
CCCCCC(O)CCCC(=O)O (stereo not given)	none
c1ccc(-c2cc3nc(NCc4cccs4)ccn3n2)cc1	esBAF inh 67 (no result: PfHsp90 set2, MITF TRPM1 HTS)
O=C1/C(=C/c2ccccc2[N+](=O)[O-])COc2ccccc21	esBAF inh 56
Cc1ccc2nc(-c3ccc(NC(=S)NCCC(C)C)cc3)sc2c1	Wnt act 49 (no result: Vif inh)
Cc1ccc(NC(=O)Cc2cccs2)cc1Cl	none
CCONc1ncnc2nonc12	none
CCC(=O)N1C[C@H](C)[C@H](OC)CN(C)C(=O)c2ccc(NC(=O)c3cc(C)on3)cc2OC[C@@H]1C	none (no result: PfHsp90 set2, MITF TRPM1 HTS, Vif inh, Wnt act, N-glyco inh)
Cc1cccc(C(=O)OCC(=O)c2ccc3c(c2)OCCO3)c1O	Wnt act inconclusive (no result: PfHsp90 set2)
Cc1nc(C)c(-c2ccc(SCc3ccccc3C)nn2)s1	esBAF inh 52
Cc1cccnc1NC(=O)Nc1ccccc1	MITF TRPM1 HTS inconclusive
O=C1C=C(c2cccs2)C[C@H](c2ccccc2)[C@H]1n1nnc([N+](=O)[O-])n1	PfHsp90 set2 92, N-glyco inh 25 (no result: esBAF inh)
Cc1ccc(-n2ncc3c(SCC(=O)NNC(=O)C(C)C)ncnc32)cc1	none
C=CCOc1c(CNc2ccc(C(=O)O)cc2)cccc1OCC	esBAF inh 43.8 (no result: Wnt act)
c1ccc(-n2nnc3ccccc32)nc1	esBAF inh 61 (no result: Wnt act)
Cc1ccccc1/C=C1\OC(=O)c2ccccc21	none (no result: Wnt act)
Cc1nn(-c2nc(-c3ccco3)cc(C(F)(F)F)n2)c(C)c1Br	none (no result: PfHsp90 set2, MITF TRPM1 HTS, Wnt act)
O=C(O)CC1=C(Nc2ccccc2)C(=O)N(c2ccccc2)C1c1ccc(F)cc1 (stereo not given)	esBAF inh 79 (no result: PfHsp90 set2)
O=C(c1c(F)cccc1F)N1CCCC(c2nc(-c3cccs3)no2)C1 (stereo not given)	esBAF inh 80.8
Cc1c(/C(O)=C2/C(=O)C(=O)N(Cc3cccnc3)C2c2cccs2)cnn1-c1ccccc1 (stereo not given)	esBAF inh 46.1
CCC(=O)Nc1cccc(NC(=S)NC(=O)c2cccs2)c1	MITF TRPM1 HTS 86 (no result: esBAF inh, Wnt act)
COc1ccc(NS(=O)(=O)c2cc(NC(=O)c3ccc(=O)[nH]c3)ccc2N2CCOCC2)cc1	none
Cc1cc(=O)n(C)c2ccccc12	none (no result: esBAF inh)
O=C(NNC(=O)c1cccc(-n2cccc2)c1)c1ccccc1	esBAF inh inconclusive (no result: PfHsp90 set2)
COc1ccc(NC(=O)c2ccc3c(c2)n(C)c(=O)n3C)cc1	none (no result: Vif inh)
CC(=O)NC(NC(=S)Nc1ccc(N=Nc2ccccc2)cc1)C(Cl)(Cl)Cl (stereo not given)	Wnt act 47.4 (no result: PfHsp90 set2, MITF TRPM1 HTS)
COc1ccc(NC(=O)CN(C)S(=O)(=O)c2cccs2)cc1	esBAF inh 49
Cc1ccc(-c2onc3ccc(C(=O)/C=C/N(C)C)cc23)cc1	PfHsp90 set2 119 (no result: Vif inh)
CS(=O)(=O)Nc1ccc2c(c1)[C@@H]1C[C@H](CC(=O)NCc3cccc(F)c3)O[C@H](CO)[C@@H]1O2	none (no result: PfHsp90 set2, MITF TRPM1 HTS, Vif inh, Wnt act, N-glyco inh)
NC(=O)COC(=O)C(Cc1ccccc1)NS(=O)(=O)c1ccccc1F (stereo not given)	none
N/C(=N\OC(=O)c1ccc(F)cc1)c1cccc([N+](=O)[O-])c1	MITF TRPM1 HTS 86.5
C=CCn1c(=O)c(C(=O)Nc2ccccc2S(N)(=O)=O)c(O)c2ccccc21	esBAF inh 64.6
O=c1ccnc(Nc2ccc3c(c2)OCCO3)[nH]1	none (no result: esBAF inh)
CC(C)(C)OC(=O)NC(Cc1ccccc1)C(=O)NCCCC(=O)O (stereo not given)	none
Cc1ccc(C(=O)O/N=C(\N)c2ccc(Br)cc2)cc1	esBAF inh 82, MITF TRPM1 HTS 89 (no result: Wnt act)
CCc1cc2c(=O)[nH]c(-c3ccccn3)nc2s1	Wnt act 34 (no result: esBAF inh)
Cc1cccnc1NC(=O)Nc1cccc(F)c1	esBAF inh 48 (no result: PfHsp90 set2, MITF TRPM1 HTS)
c1ccc(-c2cn(CC3CCCCC3)nn2)cc1	esBAF inh 65.2, Wnt act 31.9
Nc1c(Cl)ncnc1N/N=C/c1ccccn1	none (no result: esBAF inh, PfHsp90 set2, MITF TRPM1 HTS, Vif inh, N-glyco inh)
COc1cc(-c2nnc(-c3ccc(N4CCOCC4)cc3)o2)cc(OC)c1OC	none (no result: MITF TRPM1 HTS, Wnt act)
